Test systems include NCI-H23 lung; NCI-H226 lung; NCI-H322M lung; HOP-62 NSCLC; NCI-H460 lung; HOP-92 NSCLC; NCI-H522 lung; A549/ATCC NSCLC; 786-0 renal; COLO 205 colon; DU-145 prostate; K-562 leukemia; MALME-3M melanoma; MDA-MB-231 breast; RXF 393 renal; SF-268 CNS; SF-295 CNS; SF-539 CNS; UACC-257 melanoma; M14 melanoma.
Common to all, as to test: NCI-60 one-dose screen, 48 h (100 = growth as untreated, 0 = no growth, -100 = all killed)
What all share (details): 10 µM unless noted

Eight compounds from PubChem BioAssay (NCI) can be followed below.

This is part of a sample that, as a whole, favours compounds with a hit. Of some 83,000 tested, about 20% had one in any assay.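 Assay: single dose, 48 h. Readout: percent growth (0 = no net growth; negative = cell death). Active: <10.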 Values without a mark were called inactive. Calls of active or inactive are those of the source.

`CCCCCCCCc1ccc(S(=O)(=O)Nc2ccc(CC)cc2C(=O)O)cc1`: the growth was 97.3% in the assay on NCI-H23 lung; 88% in the assay with NCI-H226 lung; 95.2% in the assay with NCI-H322M lung; 99.6% in the assay on HOP-62 NSCLC; 96.7% with NCI-H460 lung; 71% in the assay on HOP-92 NSCLC. Besides, the growth with NCI-H522 lung is 91.4%; with A549/ATCC NSCLC, 91.9%; in the assay on 786-0 renal, 103%; with COLO 205 colon it was 121%; in the assay on DU-145 prostate, 105%; with K-562 leukemia it was 83%. The growth was 98.2% in the assay with MALME-3M melanoma; 102% in the assay with MDA-MB-231 breast; 109% in the assay on RXF 393 renal; 97.4% with SF-268 CNS; 81.2% in the assay on SF-295 CNS; 101% in the assay with SF-539 CNS. Also, the growth was 91.1% in the assay with UACC-257 melanoma and 99.1% with M14 melanoma.

As for `COCOc1cc2c(=O)c(C)c(C(=O)N[C@@H](Cc3ccccc3)C(O)C(=O)NCc3ccccc3)oc2cc1OC` (stereo not given in full), the growth with NCI-H23 lung is 30%; in the assay on NCI-H226 lung it was -40.2% (active); with NCI-H322M lung, 80.6%; in the assay with HOP-62 NSCLC it was 6.54% (active); in the assay on NCI-H460 lung, -9.86% (active); with HOP-92 NSCLC, 27.8%. The growth with NCI-H522 lung is -11% (active); in the assay on A549/ATCC NSCLC, 51.7%; in the assay with 786-0 renal, -0.746% (active); with COLO 205 colon, 49.5%; with DU-145 prostate it was 57.3%; with K-562 leukemia, 40.6%. Besides, the growth with MALME-3M melanoma was -27.7% (active); in the assay on MDA-MB-231 breast, 25.6%; in the assay with RXF 393 renal it was -17.2% (active); in the assay with SF-268 CNS, 1.19% (active); in the assay with SF-295 CNS, 83.5%; with SF-539 CNS, -79.7% (active). The figures for the growth in the assay on UACC-257 melanoma and in the assay with M14 melanoma were 30.2% and 65.2%, respectively.

`COc1ccccc1C(=O)NN1C(=O)/C(=C/C2=Cc3ccccc3OC2)SC1=S`: the growth was 106% in the assay on NCI-H23 lung; 98.9% in the assay on NCI-H226 lung; 99.4% in the assay with NCI-H322M lung; 106% in the assay on HOP-62 NSCLC; 120% in the assay on NCI-H460 lung; 86.6% with HOP-92 NSCLC. Further, the growth in the assay with NCI-H522 lung was 97.9%; with A549/ATCC NSCLC, 103%; with 786-0 renal, 104%; in the assay on COLO 205 colon it was 119%; in the assay with DU-145 prostate it was 112%; in the assay on K-562 leukemia it was 101%. In addition, the growth is 99.3% in the assay with MALME-3M melanoma; 102% with MDA-MB-231 breast; 114% in the assay on RXF 393 renal; 109% with SF-268 CNS; 109% in the assay on SF-295 CNS; 95.4% with SF-539 CNS. The growth with UACC-257 melanoma is 108%; in the assay with M14 melanoma, 99.3%.

Regarding `CC(C)CSc1nc(NCCc2c[nH]c3ccccc23)c(C#N)c(-c2ccc(F)cc2)n1`, the growth was 72.9% with NCI-H23 lung; 44.9% in the assay on NCI-H226 lung; 91.2% in the assay on NCI-H322M lung; 34.9% in the assay on HOP-62 NSCLC; 11.6% in the assay on NCI-H460 lung; 50.9% in the assay with HOP-92 NSCLC. For the same compound, the growth is 62.4% in the assay with NCI-H522 lung; 51.2% in the assay with A549/ATCC NSCLC; 67.9% in the assay on 786-0 renal; 31.6% with COLO 205 colon; 58.6% in the assay with DU-145 prostate; 18.9% in the assay on K-562 leukemia. Moreover, the growth in the assay with MALME-3M melanoma is 73%; in the assay with MDA-MB-231 breast it was 40.8%; in the assay with RXF 393 renal it was 26.1%; in the assay with SF-268 CNS, 51.9%; in the assay with SF-295 CNS it was 46.7%; in the assay with SF-539 CNS, 47.9%. For the same compound, the growth is 81% with UACC-257 melanoma and 62.7% in the assay with M14 melanoma.

As to `CC(C)CSc1nc(NCCc2c[nH]c3ccccc23)c(C#N)c(-c2ccc(Cl)cc2)n1`, the growth was 69.2% with NCI-H23 lung; 51.3% with NCI-H226 lung; 86.5% in the assay on NCI-H322M lung; 49.3% in the assay on HOP-62 NSCLC; 30.3% in the assay with NCI-H460 lung; 36.3% with HOP-92 NSCLC. In addition, the growth is 68.7% in the assay on NCI-H522 lung; 63% in the assay on A549/ATCC NSCLC; 67% with 786-0 renal; 41% with COLO 205 colon; 67.1% with DU-145 prostate; 13.6% in the assay with K-562 leukemia. Moreover, the growth with MALME-3M melanoma is 81.9%; in the assay on MDA-MB-231 breast, 48.2%; with RXF 393 renal, 31%; with SF-268 CNS, 55%; in the assay with SF-295 CNS, 66.4%; in the assay on SF-539 CNS, 60.9%. In addition, the results for the growth in the assay on UACC-257 melanoma and in the assay on M14 melanoma were 85.8% and 67.6%, respectively.

Turning to `CCCSc1nc(NCCc2c[nH]c3ccccc23)c(C#N)c(-c2ccccc2)n1`, the growth is 89.4% in the assay with NCI-H23 lung; 65.4% in the assay with NCI-H226 lung; 93.5% in the assay on NCI-H322M lung; 65.4% with HOP-62 NSCLC; 25% with NCI-H460 lung; 78.9% with HOP-92 NSCLC. For the same compound, the growth with NCI-H522 lung is 57.9%; in the assay with A549/ATCC NSCLC it was 73.5%; with 786-0 renal it was 74.7%; with COLO 205 colon, 62.8%; in the assay with DU-145 prostate, 75.3%; in the assay with K-562 leukemia it was 25.2%. Moreover, the growth in the assay with MALME-3M melanoma is 100%; in the assay on MDA-MB-231 breast, 40.6%; in the assay on RXF 393 renal, 55.2%; in the assay on SF-268 CNS, 70.5%; with SF-295 CNS, 72.6%; in the assay with SF-539 CNS, 66.2%. Moreover, the values for the growth in the assay on UACC-257 melanoma and in the assay on M14 melanoma were 100% and 83.5%, respectively.

Regarding `Cc1ccc([C@H]2C(C(=O)c3ccc(Cl)cc3)C3(N[C@@H]2c2ccccc2)C(=O)Nc2ccccc23)cc1` (stereo not given in full), the growth is 44.1% in the assay on NCI-H23 lung; 45.5% in the assay on NCI-H226 lung; 55.4% in the assay with NCI-H322M lung; 44% in the assay with HOP-62 NSCLC; 45.8% with NCI-H460 lung; -3.21% (active) in the assay on HOP-92 NSCLC. For the same compound, the growth in the assay with NCI-H522 lung is 12.9%; in the assay with A549/ATCC NSCLC, 25.9%; in the assay on 786-0 renal it was 33.4%; with COLO 205 colon it was 19.2%; in the assay with DU-145 prostate it was 80.2%; in the assay on K-562 leukemia it was 11.8%. Besides, the growth in the assay on MALME-3M melanoma is 20.5%; with MDA-MB-231 breast it was 27.2%; in the assay on RXF 393 renal, 19%; with SF-268 CNS, 61.1%; with SF-295 CNS it was 42.6%; in the assay on SF-539 CNS, 83.9%. The growth is 26.9% in the assay with UACC-257 melanoma and 28.7% in the assay with M14 melanoma.

On to `C=C1CCC2C3(C)COC(c4cc(F)cc(F)c4)OC3CCC2(C)C1CC(O)C1=CCOC1=O` (stereo not given), for which the growth in the assay with NCI-H23 lung was 64.9%; in the assay with NCI-H226 lung it was 92.1%; in the assay with NCI-H322M lung, 95%; in the assay on HOP-62 NSCLC it was 90.6%; in the assay with NCI-H460 lung it was 66.3%; in the assay with HOP-92 NSCLC it was 46.2%. In addition, the growth is 11.9% in the assay on NCI-H522 lung; 75.2% in the assay with A549/ATCC NSCLC; 30.3% with 786-0 renal; 59.5% in the assay with COLO 205 colon; 72.9% in the assay on DU-145 prostate; 24.6% with K-562 leukemia. For the same compound, the growth in the assay with MALME-3M melanoma was 88.6%; with MDA-MB-231 breast, 63.2%; in the assay on RXF 393 renal, 56.4%; with SF-268 CNS it was 97.3%; in the assay with SF-295 CNS it was 77.9%; in the assay on SF-539 CNS, 79.6%. The growth in the assay on UACC-257 melanoma is 73.7%; in the assay with M14 melanoma, 58.7%.
